Hits are enriched below; roughly 18% of the tested compounds scored in any of these assays.
Six1-Eya2 inh – Six1/Eya2 interaction inhibition | Q15475+O00167 | AlphaScreen GST-Six1/His-Eya2 binding, biochemical; active compounds read low | activity change, % (concentration not given with the values) | hit rate 0.56% among 360,000; in the data active = activity change below about -65%; inconclusive = mostly about -30% to -63%
Target sequence (O00167 whole entry, looked up): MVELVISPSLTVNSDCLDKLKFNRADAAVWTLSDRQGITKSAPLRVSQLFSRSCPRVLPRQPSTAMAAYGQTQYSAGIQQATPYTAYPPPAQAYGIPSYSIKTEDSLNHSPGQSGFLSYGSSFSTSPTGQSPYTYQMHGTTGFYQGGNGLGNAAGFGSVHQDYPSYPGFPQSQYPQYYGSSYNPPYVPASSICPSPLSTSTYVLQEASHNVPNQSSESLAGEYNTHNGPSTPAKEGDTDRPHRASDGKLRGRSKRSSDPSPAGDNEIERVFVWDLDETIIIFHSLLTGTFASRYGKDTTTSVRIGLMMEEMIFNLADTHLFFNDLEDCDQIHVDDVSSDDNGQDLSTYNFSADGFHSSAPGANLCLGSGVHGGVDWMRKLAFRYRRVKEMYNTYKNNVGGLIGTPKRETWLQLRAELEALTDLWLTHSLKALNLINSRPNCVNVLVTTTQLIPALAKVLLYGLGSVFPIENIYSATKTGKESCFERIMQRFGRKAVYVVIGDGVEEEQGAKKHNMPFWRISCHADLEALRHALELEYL
Target sequence (Q15475 whole entry, looked up): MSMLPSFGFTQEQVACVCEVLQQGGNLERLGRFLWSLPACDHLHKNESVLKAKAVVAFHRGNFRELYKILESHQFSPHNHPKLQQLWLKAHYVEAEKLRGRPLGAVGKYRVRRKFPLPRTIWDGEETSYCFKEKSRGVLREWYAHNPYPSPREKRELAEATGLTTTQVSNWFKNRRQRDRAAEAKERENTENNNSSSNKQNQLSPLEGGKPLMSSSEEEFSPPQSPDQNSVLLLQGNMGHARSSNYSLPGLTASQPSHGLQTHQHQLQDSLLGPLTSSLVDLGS
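AlphaScreen with GST-Six1 and His-Eya2 (5X mix: 250 nM and 500 nM), glutathione donor and nickel acceptor beads; buffer 50 mM Tris pH 8.0, 300 mM NaCl, 1 mM TCEP; 1 h at 37 C in the dark.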
TDP1 block – TDP1 (human) enzyme inhibition | Potency, µM (titrated, usually from 130 µM), for the others: top-dose activity change, negative = inhibition, usual class: inhibitors | recombinant TDP1, AlphaScreen DNA substrate cleavage | hit rate 0.28% among 350,000 | AID 485290; note: potency is the fitted concentration of half-maximal effect; nearly all actives have a fitted effect of over 40% in size
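Compounds were preincubated with Tdp1 (1 nM final) for 15 min at room temperature before substrate (15 nM final) started a 5 min reaction; beads (10 ug/ml final) were then added for 10 min before AlphaScreen detection.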
IL-1B inflam inh – blocks inflammasome-driven IL-1 beta release. AID 743279. THP-1 LPS/ATP IL-1B secretion, AlphaLISA, 16 h; active compounds read low. activity change, % at 57.5 µM. hit rate 4.7% among 360,000; in the data active = activity change below about -50%; inconclusive = mostly about -30% to -49%
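Secreted IL-1B measured by AlphaLISA bead assay after 16 h compound exposure of THP-1 cells; compounds (final up to 57.5 uM) added 1 h before LPS (250 ng/mL) and ATP (1.25 mM) stimulation; lower signal means less secretion.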
CtBP-E1A inh – inhibitors of CtBP/E1A interaction; AlphaScreen GST-E1A/His-CtBP binding, 1536-well; active compounds read low; activity change, % (no concentration beside the values); hit rate 0.49% among 340,000; AID 651724; in the data active = activity change below about -65%; inconclusive = mostly about -30% to -63%
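AlphaScreen with 125 nM GST-E1A and 125 nM His-CtBP (5X stocks) in Tris pH 8.0, 300 mM NaCl, BSA, Tween 20, TCEP. Compounds preincubated 2 h at 37 deg C, then glutathione donor/nickel acceptor beads added for 1 h at 37 deg C in dark.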
DT40 TDP1 CPT – DT40-hTDP1 cell growth loss with CPT; hit rate 12% among 420,000; chicken DT40 Tdp1-/-;hTDP1 cells + 20 nM CPT, ATP luminescence, 48 h; Potency, µM (top dose mostly 46.2 µM), for inactives: at the top dose activity change, negative = growth inhibition, most hits filed as inhibitors; note: potency is the fitted concentration of half-maximal effect; nearly all actives have a fitted effect of over 55% in size
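Chicken DT40 Tdp1-/- cells stably complemented with human TDP1 were seeded at 400 cells/well in medium containing 20 nM camptothecin, exposed to pin-transferred compounds, and grown at 37 °C for at least 48 hr. Viability was read as ATP luminescence.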
TDP1 cell noCPT – qHTS for Inhibitors of human tyrosyl-DNA phosphodiesterase 1 (TDP1): qHTS in cells in absence of CPT; hit rate 15% among 420,000; Potency, µM (titrated, usually from 46.2 µM), for inactives: at the highest dose activity change, negative = growth inhibition, hits mostly inhibitors; AID 686978, 2013; DT40 Tdp1-/- hTDP1 cells, no CPT, ATP luminescence, 48 h; note: potency is the fitted concentration of half-maximal effect; nearly all actives have a fitted effect of over 55% in size
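Stably hTDP1-transfected Tdp1-null chicken DT40 cells were treated with library compounds minus camptothecin and grown for at least 48 hr at 37 °C, after which cellular ATP was quantified by luminescence.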
An asterisk follows results filed as active; ? = inconclusive; / = no result given; [ ] = dose if it differs, or a comment. Unless noted, calls come from the whole dose curve; as a rule, active = well fitted curve in the direction sought with a large enough effect; inconclusive = small, poorly fitted or top-dose-only effect, or another doubt; inactive = no such curve, though single readings can be large; an effect the other way counts as inactive or inconclusive. % is set by controls: 0 for no effect and ±100 for the full control effect.

SMILES	Six1-Eya2 inh	TDP1 block	IL-1B inflam inh	CtBP-E1A inh	DT40 TDP1 CPT	TDP1 cell noCPT
O=C(c1cccs1)N1CCN(c2ccc([N+](=O)[O-])cc2F)CC1	-2.6	/	0.0	-1.2	?	-20.6%
COc1ccc([C@H]2CC(=O)C=C(c3ccc(C)cc3)C2)cc1OC	-14.8	2.2%	-12.6	-9.5	18.4µM*	?
Cc1cc(C)c[n+](CC(=O)c2ccc(-c3ccccc3)cc2)c1	1.0	-1.9%	-7.5	-0.3	18.4µM*	?
CC[n+]1c2ccccc2cc2ccccc21	/	/	/	/	-4.3%	-16.4%
O=C(COc1ccc(F)c(Cl)c1)N1CCCCCCC1	-4.7	/	15.7	13.1	-12.6%	?
CCS(=O)(=O)Nc1ccc(NC(C)=O)cc1	2.8	6.6%	32.7	2.9	-0.5%	1.0%
COc1ccc(OC)c(NC(=O)c2cnc(Nc3ccccc3OC)c3ccccc23)c1	34.6	0.0%	-10.2	4.9	5.17µM*	5.8µM*
Cc1ccc(NC(=O)c2nc[nH]c2C(=O)N(C)Cc2ccccc2)cc1	-9.4	-0.2%	-5.9	/	?	?
COc1ccccc1C(=O)NC(=S)Nc1ccc(N2CCN(C(=O)c3ccco3)CC2)cc1	-4.2	6.4%	?	-9.1	?	14.6µM*
COc1ccc(C(=O)N2CCOc3ccc(CN4CCN(c5ccccn5)CC4)cc3C2)o1	/	/	/	/	3.6%[9.04 µM]	-21.9%
C[C@H](CO)N1C[C@H](C)[C@@H](CN(C)C(=O)Nc2ccc(C(F)(F)F)cc2)Oc2c(NC(=O)Nc3ccc(C(F)(F)F)cc3)cccc2C1=O	-2.0	0.7%	-7.2	6.4	9.2µM*	7.31µM*
Cc1cc(C(=O)N/N=C/c2cc(Br)c(Br)o2)n[nH]1	-22.8	-20.5%	-8.8	-24.5	-12.9%	-10.2%
COc1ccc(Nc2nc3cc(-c4sccc4C)sc3c(=O)n2C)cc1OC	-7.0	/	-1.7	-9.5	1.3µM*	1.03µM*
Cc1cc(NC(=O)c2cncc(Br)c2)ccc1NC(=O)c1cc2ccccc2o1	1.1	/	?	2.1	13µM*	8.2µM*
C#CCOCCOCCOCCNc1nc(N2CCN(C(=O)C(Cc3ccc(O)cc3)n3cc(C(N)CC(C)C)nn3)CC2)nc(N2CCN(C(=O)C(Cc3cc4ccccc4[nH]3)n3cc(C(N)C(C)CC)nn3)CC2)n1 (stereo not drawn)	/	6.4%	/	/	/	/
COc1ccc(-c2cc(C(=O)N3CCN(c4ccccc4OC)CC3)no2)cc1OC	30.2	7.9%	-7.5	-7.4	-14.6%	20.6µM*
Cc1ccc2cc(/C=C3\N=C(c4ccccc4)OC3=O)c(N3CCOCC3)nc2c1	0.1	2.0%	15.1	-2.4	?	18.4µM*
CS(=O)(=O)c1ccc(Nc2nc(C(N)Cc3ccc(C(F)(F)F)cc3)cs2)cc1 (stereo not drawn)	-8.3	/	-20.9	-0.9	20.6µM*	-83.8%
NC(=O)CC(NC(=O)c1cccc(Br)c1)c1ccc(NC2CCCCCCCCCCC2)c([N+](=O)[O-])c1 (stereo not drawn)	1.0	/	-1.6	2.9	2.4%	-11.7%
O=[N+]([O-])c1cccc(S(=O)(=O)NCc2ccncc2)c1	-2.0	0.0%	56.7	-7.5	2.31µM*	2.31µM*
O=C(CCl)NC(Cc1c[nH]c2ccc(OCc3ccccc3)cc12)C(=O)O (stereo not drawn)	7.1	3.4%	-2.9	/	16.1%	-7.7%
CCC(=O)Nc1nonc1-c1nc2ccccc2n1CC(C)C	-7.7	1.1%	-19.9	-1.7	23.1µM*	23.1µM*
NS(=O)(=O)c1cccc(NC(=O)COC(=O)CCC2CCCC2)c1	-12.7	-1.5%	-3.2	-4.0	16.5%	3.4%

Compound activity as filed in PubChem BioAssay.
